Source: PubChem BioAssay (EPA / NIEHS)
Results filed as inconclusive are left out. Active and inactive are the calls of the source. How the source made its calls, unless noted: active means hit-call score of the fitted dose curve at least 0.9, where 1 is the maximum; inconclusive means response in the unintended direction; inactive means score below 0.9.

What was measured:
[1] = biological target: Estrogen receptor beta (Homo sapiens) (UniProt Q92731); assay: OT_ER_ERbERb_1440: Odyssey Thera (OT) 24-hour HEK293T Protein-Complementation Assay for Estrogen Receptor-beta/-beta Homodimer (AID 2283380);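 further: fluorescence gain from ER beta LBD homodimer complementation read by laser scanning cytometry; scored as signal increase over DMSO baseline for both agonists and antagonists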
Outline: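 HEK293T cells stably expressing human ER-beta LBD (aa 310-547) PCA homodimer pair, dosed 24 h; formaldehyde-fixed, Draq5-stained. Readout: increase in nuclear (agonist) or nuclear plus cytoplasmic (antagonist) fluorescence intensity versus DMSO, gain-of-signal fitting.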

[2] = biological target: Estrogen receptor (Homo sapiens) (UniProt P03372); assay: OT_ERa_GFPERaERE_0480: Odyssey Thera (OT) 8-hour HeLa Transcription Induction Assay for Estrogen Receptor (AID 2283381; active means hit-call score of the fitted dose curve at least 0.9, where 1 is the maximum; inactive means score below 0.9)
Outline: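 HeLa cells dosed with compound and imaged by fluorescence microscopy at 8 h; GFP induction from an ERE reporter quantified by high-content image analysis and fitted as gain of signal against DMSO baseline.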

[3] = biological target: Estrogen receptor (Homo sapiens) (UniProt P03372); assay: OT_ERa_GFPERaERE_0120: Odyssey Thera (OT) 2-hour HeLa Transcription Induction Assay for Estrogen Receptor (AID 2283382)
Outline: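 HeLa cells were dosed with test chemical and read 2 hours later for GFP-ERα/ERE-linked fluorescent protein induction by fluorescence microscopy. Gain-of-signal was fitted relative to DMSO baseline, quantified by high content image analysis.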

[4] = biological target: Bile acid receptor (Homo sapiens) (UniProt Q96RI1); assay: OT_FXR_FXRSRC1_0480: Odyssey Thera (OT) 8-hour HEK293T Protein-Complementation Assay for Farnesoid X receptor/SRC-1 Co-activator (AID 2283383)
Outline: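 HEK293T cells expressing FXR and SRC-1 fused to reporter fragments were dosed with compound for 8 h; fluorescence from the reconstituted reporter marked co-activator recruitment. Gain of signal was fitted against the DMSO baseline.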

[5] = biological target: Bile acid receptor (Homo sapiens) (UniProt Q96RI1); assay: OT_FXR_FXRSRC1_1440: Odyssey Thera (OT) 24-hour HEK293T Protein-Complementation Assay for Farnesoid X receptor/SRC-1 Co-activator (AID 2283384)
Outline: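 HEK293T cells were dosed with compound and read 24 h later by fluorescence intensity from protein-fragment complementation reporting FXR/SRC-1 co-activator interaction. Gain of signal was fitted relative to DMSO negative control as baseline.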

Sequence of Bile acid receptor (Homo sapiens) (Q96RI1 whole entry, looked up, the tested form may be a part): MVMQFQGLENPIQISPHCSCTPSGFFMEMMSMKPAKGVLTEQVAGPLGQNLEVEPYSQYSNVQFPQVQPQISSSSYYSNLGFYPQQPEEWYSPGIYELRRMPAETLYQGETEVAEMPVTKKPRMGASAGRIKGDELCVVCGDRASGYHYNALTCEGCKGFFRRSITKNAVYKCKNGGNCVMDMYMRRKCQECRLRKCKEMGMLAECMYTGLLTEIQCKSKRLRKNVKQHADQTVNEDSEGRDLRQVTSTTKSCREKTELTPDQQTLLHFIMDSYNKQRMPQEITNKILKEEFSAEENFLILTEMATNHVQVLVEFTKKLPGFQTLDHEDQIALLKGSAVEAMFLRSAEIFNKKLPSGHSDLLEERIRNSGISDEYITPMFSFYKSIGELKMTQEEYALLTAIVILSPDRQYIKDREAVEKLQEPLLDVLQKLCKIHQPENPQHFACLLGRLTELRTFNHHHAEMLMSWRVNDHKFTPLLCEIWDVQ
Sequence of Estrogen receptor (Homo sapiens) (P03372 whole entry, looked up): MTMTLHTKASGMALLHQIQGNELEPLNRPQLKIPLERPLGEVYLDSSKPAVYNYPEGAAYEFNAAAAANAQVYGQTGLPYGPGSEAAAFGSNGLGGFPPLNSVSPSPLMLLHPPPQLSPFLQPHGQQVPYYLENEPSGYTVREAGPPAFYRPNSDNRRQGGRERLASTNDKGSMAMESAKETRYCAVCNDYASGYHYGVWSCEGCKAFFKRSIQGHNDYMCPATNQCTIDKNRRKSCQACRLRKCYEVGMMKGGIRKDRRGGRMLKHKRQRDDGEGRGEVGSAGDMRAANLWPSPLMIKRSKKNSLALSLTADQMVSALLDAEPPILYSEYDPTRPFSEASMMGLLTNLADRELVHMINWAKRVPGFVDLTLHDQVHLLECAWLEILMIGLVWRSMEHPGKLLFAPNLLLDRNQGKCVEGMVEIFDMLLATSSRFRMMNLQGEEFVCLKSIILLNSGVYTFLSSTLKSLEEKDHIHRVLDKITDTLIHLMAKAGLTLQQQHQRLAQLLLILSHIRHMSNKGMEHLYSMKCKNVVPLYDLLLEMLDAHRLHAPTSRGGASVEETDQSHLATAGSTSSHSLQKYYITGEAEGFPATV
Sequence of Estrogen receptor beta (Homo sapiens) (Q92731 whole entry, looked up, the tested form may be a part): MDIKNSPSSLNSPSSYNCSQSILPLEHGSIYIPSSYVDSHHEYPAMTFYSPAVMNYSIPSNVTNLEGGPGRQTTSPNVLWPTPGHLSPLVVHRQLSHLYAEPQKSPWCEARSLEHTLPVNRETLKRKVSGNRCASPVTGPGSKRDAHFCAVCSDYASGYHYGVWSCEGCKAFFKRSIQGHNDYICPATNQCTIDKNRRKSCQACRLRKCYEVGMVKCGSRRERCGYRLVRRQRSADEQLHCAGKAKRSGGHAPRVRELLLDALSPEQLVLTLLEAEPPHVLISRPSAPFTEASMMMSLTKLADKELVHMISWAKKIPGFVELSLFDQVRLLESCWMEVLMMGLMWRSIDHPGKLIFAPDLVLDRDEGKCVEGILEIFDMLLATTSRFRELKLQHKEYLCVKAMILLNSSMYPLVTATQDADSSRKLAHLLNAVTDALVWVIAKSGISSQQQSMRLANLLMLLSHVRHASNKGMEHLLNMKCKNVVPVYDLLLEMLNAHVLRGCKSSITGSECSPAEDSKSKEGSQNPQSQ

## CC[C@H](C)C(=O)O[C@H]1C[C@@H](C)C=C2C=C[C@H](C)[C@H](CC[C@@H]3C[C@@H](O)CC(=O)O3)[C@H]21
[1]
  outcome: inactive
[2]
  outcome: inactive
[3]
  outcome: inactive
[4]
  AC50: 32 µM (active)
[5]
  AC50: 34.8 µM (active)

## CN(C)c1ccc(Cc2ccc(N(C)C)cc2)cc1
[1]
  outcome: inactive
[4]
  AC50: 28 µM (active)
[5]
  outcome: inactive

## O=C1CCCCCN1
[1]
  outcome: inactive
[4]
  outcome: inactive
[5]
  outcome: inactive

## O=c1n(CC2CO2)c(=O)n(CC2CO2)c(=O)n1CC1CO1 (configuration not stated)
[1]
  outcome: inactive
[2]
  outcome: inactive
[3]
  outcome: inactive

## COC(=O)c1ccccc1O
[1]
  outcome: inactive
[2]
  outcome: inactive
[3]
  outcome: inactive
